Assay results published in PubChem BioAssay (NCATS).
Results filed as inconclusive are left out. Unmarked numbers belong to inactive results. The source made the active and inactive calls. The call rests on the fitted dose curve; in most records, active means well fitted inhibition curve with a large enough effect; inconclusive means small, poorly fitted or top-dose-only effect; inactive means flat fitted curve, though single readings scatter.

How the values were obtained:
Experiment in all cases: Cytotoxic Profiling of Annotated Libraries Using Quantitative High-Throughput Screening (AID 1296008); further: nearly all actives have a fitted effect of over 60% in size
Conditions in all cases: Five cell lines viability, CellTiter-Glo ATP luminescence, 48-72 h; max response: stronger effect = lower value
HEK293 = system: HEK293
Outline: (§1)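 Cytotoxicity was measured as CellTiter-Glo ATP luminescence, read after 10 min at room temperature. Compound treatment of the cells lasted 48 or 72 hr at 37 degrees Celsius in a qHTS format.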

KB-3-1 = system: KB-3-1
Outline: as §1

NIH3T3 = system: NIH3T3
Outline: as §1
On the % scale 0 is the no-effect control and ±100 the full control effect; potency means the concentration at half of the fitted maximal effect.

Row | SMILES | Potency (HEK293) | Potency (KB-3-1) | Potency (NIH3T3) | max response (HEK293) [%] | max response (KB-3-1) [%] | max response (NIH3T3) [%]
1 | CC[C@H](CO)Nc1nc(NCc2ccc(-c3ccccn3)cc2)c2ncn(C(C)C)c2n1 | 206 nM (active) | 116 nM (active) | 517 nM (active) | – | – | –
2 | CC1=CC(=O)[C@H]2C(C)(C)CCC[C@]2(C)[C@@]1(O)CO | – | – | – | -15.2 | 7.19 | 3.55
3 | O=C(c1ccc(/C=C/c2n[nH]c3ccccc23)cc1)N1CCNCC1 | 20600 nM (active) | 5800 nM (active) | 4610 nM (active) | – | – | –
4 | COc1cc(C(=O)NC2CCN(C)CC2)c(F)cc1Nc1ncc2c(n1)N(C1CCCC1)CC(F)(F)C(=O)N2C | 18.4 nM (active) | 10.3 nM (active) | 820 nM (active) | – | – | –
